Test results taken from the supplement of paper PMC12297408.
Counter-ions that a name gives are not always drawn. Unmarked numbers belong to inactive results.

System: Plasmodium falciparum NF54/iGP1_RE9H ulg8 stage V gametocytes
Experiment: gametocyte viability (luciferase signal relative to DMSO control) (% of DMSO control); higher = less gametocytocidal activity, active = 50 or less
Conditions: concentration: 1 µM; exposure time: 72 h
Method: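 Synchronous P. falciparum NF54/iGP1_RE9H ulg8 mature stage V gametocytes (day 12) were exposed to Cayman Epigenetics Screening Library compounds at 10 µM or 1 µM for 72 h at 37 °C. Viability was read as RE9H luciferase bioluminescence, normalised to DMSO plate controls (100%); 50 µM methylene blue was the positive control.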

SMILES | gametocyte viability
Cc1ccc(NC(=O)CCCCCC(=O)Nc2ccccc2N)cc1 [Pimelic Diphenylamide 106] | 86.8
CC[C@@H]1C(=O)N(C)c2cnc(Nc3ccc(C(=O)NC4CCN(C)CC4)cc3OC)nc2N1C1CCCC1 | 78.1
O=c1oc2c(O)c(O)cc3c(=O)oc4c(O)c(O)cc1c4c23 [Ellagic Acid] | 101
Cc1cc(C)c(CNC(=O)c2cc(-c3ccc(N4CCN(C)CC4)nc3)cc3c2c(C)cn3C(C)C)c(=O)[nH]1 | 78.5
COc1cc(-c2cn(C)c(=O)c3cnccc23)c(OC)cc1CN(C)C | 86.9
Clc1ccc(-c2csc(NN=C3CCCC3)n2)cc1 [CPTH2 (hydrochloride)] | 98.4
O=C(c1cncc(Br)c1)N1CCC(N2CCCC2)CC1 | 86.5
O=C1/C(=C/c2ccc(O)c(Br)c2)CCC/C1=C\c1ccc(O)c(Br)c1 [HAT Inhibitor II] | 89.2
COc1cc2c(NC3CCN(C(C)C)CC3)nc(C3CCCCC3)nc2cc1OCCCN1CCCC1 | 77.7
COc1cc(O)c2c(c1)oc(=O)c1c3cc(O)c(O)cc3oc21 [Wedelolactone] | 89.6
Nc1cc(F)ccc1NC(=O)c1ccc(CNC(=O)/C=C/c2cccnc2)cc1 [Chidamide] | 92.7
COc1cc2c(NC3CCN(C4CCCCC4)CC3)nc(N3CCCN(C(C)C)CC3)nc2cc1OCCCN1CCCCC1 | 75.5
CC(NC(=O)c1ccccc1/N=C/c1c(O)ccc2ccccc12)c1ccccc1 (stereo not given) [Sirtinol] | 102
COc1cc(OC)c2c(=O)[nH]c(-c3cc(C)c(OCCO)c(C)c3)nc2c1 | 94.1
O=C1CCc2c(ccc3ccccc23)O1 [Splitomicin] | 86.2
O=C(CCCCCCC(=O)Nc1ccc(I)cc1)NO [4-iodo-SAHA] | 88.3
CC(C)C(=O)SCCCCCCC(=O)Nc1nc(-c2ccccc2)cs1 | 82.8
Cc1cc(C)cc(C(=O)NOCCCCCC(=O)NO)c1 | 92.1
CCCc1cc2c(N3CCN(C4=NCC(C)(C)S4)CC3)ncnc2s1 [MI-2 (hydrochloride)] | 80.6
CCOC(=O)NNc1nncc2ccccc12 [Todralazine (hydrochloride)] | 89.5

Same assay, conditions: concentration: 10 µM; exposure time: 72 h

SMILES | gametocyte viability
Cc1ccc(NC(=O)CCCCCC(=O)Nc2ccccc2N)cc1 [Pimelic Diphenylamide 106] | 89
CC[C@@H]1C(=O)N(C)c2cnc(Nc3ccc(C(=O)NC4CCN(C)CC4)cc3OC)nc2N1C1CCCC1 | 16.6 (active)
O=c1oc2c(O)c(O)cc3c(=O)oc4c(O)c(O)cc1c4c23 [Ellagic Acid] | 95.3
Cc1cc(C)c(CNC(=O)c2cc(-c3ccc(N4CCN(C)CC4)nc3)cc3c2c(C)cn3C(C)C)c(=O)[nH]1 | 62.9
COc1cc(-c2cn(C)c(=O)c3cnccc23)c(OC)cc1CN(C)C | 85.8
Clc1ccc(-c2csc(NN=C3CCCC3)n2)cc1 [CPTH2 (hydrochloride)] | 83.9
O=C(c1cncc(Br)c1)N1CCC(N2CCCC2)CC1 | 91.4
O=C1/C(=C/c2ccc(O)c(Br)c2)CCC/C1=C\c1ccc(O)c(Br)c1 [HAT Inhibitor II] | 83.2
COc1cc2c(NC3CCN(C(C)C)CC3)nc(C3CCCCC3)nc2cc1OCCCN1CCCC1 | 15.4 (active)
COc1cc(O)c2c(c1)oc(=O)c1c3cc(O)c(O)cc3oc21 [Wedelolactone] | 81.5
Nc1cc(F)ccc1NC(=O)c1ccc(CNC(=O)/C=C/c2cccnc2)cc1 [Chidamide] | 93.4
COc1cc2c(NC3CCN(C4CCCCC4)CC3)nc(N3CCCN(C(C)C)CC3)nc2cc1OCCCN1CCCCC1 | 13.4 (active)
CC(NC(=O)c1ccccc1/N=C/c1c(O)ccc2ccccc12)c1ccccc1 (stereo not given) [Sirtinol] | 95
COc1cc(OC)c2c(=O)[nH]c(-c3cc(C)c(OCCO)c(C)c3)nc2c1 | 92.5
O=C1CCc2c(ccc3ccccc23)O1 [Splitomicin] | 80.9
O=C(CCCCCCC(=O)Nc1ccc(I)cc1)NO [4-iodo-SAHA] | 67.2
CC(C)C(=O)SCCCCCCC(=O)Nc1nc(-c2ccccc2)cs1 | 79.7
Cc1cc(C)cc(C(=O)NOCCCCCC(=O)NO)c1 | 64.9
CCCc1cc2c(N3CCN(C4=NCC(C)(C)S4)CC3)ncnc2s1 [MI-2 (hydrochloride)] | 63.3
CCOC(=O)NNc1nncc2ccccc12 [Todralazine (hydrochloride)] | 89.1
